A selection: hits, their analogues and other compounds. The true share with any hit is near 2.4%.
M1 ag – activates human CHRM1 receptor. P11229. CHO-K1 hM1, Fluo-8 calcium fluorescence, agonist mode; 0% DMSO, 100% acetylcholine EC100. activation, % at 3 µM. 0.33% of 360,000 active. AID 588814;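 active means activation above the run's mean compound activation plus 3 SD, cut at about 16% in these data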;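 further: peak over basal fluorescence ratio within a 140 s kinetic read after compound addition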
Target sequence (P11229 whole entry, looked up): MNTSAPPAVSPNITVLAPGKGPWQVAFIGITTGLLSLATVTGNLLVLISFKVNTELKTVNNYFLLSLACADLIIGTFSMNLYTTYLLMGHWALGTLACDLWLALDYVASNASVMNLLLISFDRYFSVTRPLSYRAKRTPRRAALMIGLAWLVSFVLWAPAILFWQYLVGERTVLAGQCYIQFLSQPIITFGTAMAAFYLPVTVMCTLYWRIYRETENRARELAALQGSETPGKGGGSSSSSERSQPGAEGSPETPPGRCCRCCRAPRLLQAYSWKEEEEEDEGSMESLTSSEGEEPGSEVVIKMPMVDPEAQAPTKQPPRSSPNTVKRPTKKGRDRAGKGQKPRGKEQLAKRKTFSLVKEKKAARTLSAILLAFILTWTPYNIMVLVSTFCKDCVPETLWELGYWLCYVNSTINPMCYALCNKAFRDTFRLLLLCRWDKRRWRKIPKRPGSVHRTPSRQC
CHO-K1 Ca ag – counter-screen for M1 agonists: effect in parental CHO-K1 cells. Fluo-8 calcium fluorescence; scaled to maximal ATP response, vehicle zero. activation, % at 3 µM. 0.48% of 360,000 active; in the data active means activation above about 15%;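 further: untransfected CHO-K1 host cells lacking M1 receptor as counterscreen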
M1 PAM – human CHRM1 positive allosteric modulation; 0.088% of 360,000 active; CHO-K1 hM1, Fluo-8 calcium fluorescence, ACh EC20; 0% = ACh EC20, 100% = maximal ACh; P11229; activation, % at 3 µM; in the data active means activation above about 19%, passing the limit was not always enough
CHRM1 antagonist – blocks human M1 muscarinic receptor; P11229; CHO-K1 hM1, Fluo-8 calcium fluorescence, ACh EC80 antagonist; inhibition, % at 3 µM; 1.3% of 360,000 active; AID 588852;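 active means percent inhibition above its own plate's cutoff, namely the mean of that plate's compound wells plus 3 SD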;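 further: peak over basal fluorescence ratio during 140 s after agonist addition; 0% = ACh EC80 plus DMSO and 100% = DMSO alone without agonist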
CHO-K1 Ca antag – counter-screen for M1 antagonists: effect in parental CHO-K1 cells; ATP-induced calcium, Fluo-8 fluorescence; 0.6% of 360,000 active; inhibition, % at 3 µM;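 active means inhibition above a per-plate cutoff, the plate's mean sample inhibition plus 3 SD, cut at about 24% in these data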;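 further: 0% = DMSO plus EC80 ATP and 100% = DMSO alone without ATP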
CHO-K1 Ca PAM – nonselective activator or artifact in parental CHO-K1 calcium assay | ATP EC20, Fluo-8 calcium fluorescence; 0% at ATP EC20, 100% at ATP max | activation, % at 3 µM | 0.02% of 360,000 active;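 active means activation above the run cutoff, the mean activation of all test compounds plus 3 SD, cut at about 40% in these data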;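 further: peak over basal fluorescence ratio in a 140 s read after ATP addition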
The depositor's hits bear a star.

Screening COc1cc(CN2CC(=O)N(c3cccc(Cl)c3C)C2=S)cc(OC)c1OC returned M1 ag 5.6, CHO-K1 Ca ag 22.8*, M1 PAM -0.3, CHRM1 antagonist 4.3, CHO-K1 Ca antag 5.8 and CHO-K1 Ca PAM 3.4.
Screening COc1ccc(C2/C=C\CN(C(=O)Nc3ccccc3)CC(=O)N2Cc2ccc(F)cc2)cc1 (stereo not drawn) returned M1 ag -1.7, CHO-K1 Ca ag 0.6, M1 PAM 8.1, CHRM1 antagonist -1.4, CHO-K1 Ca antag -5.1 and CHO-K1 Ca PAM 4.7.
CCCCOc1ccc(/C=N/NC(=S)Nc2cc(C)ccc2C)cc1 was read as M1 ag 0.2, CHO-K1 Ca ag 1.7, M1 PAM 7.9, CHRM1 antagonist 2.0, CHO-K1 Ca antag 28.0* and CHO-K1 Ca PAM -5.4.
Screening Cc1cc2c(cc1C)N(C(=O)CSc1nncn1C)C(C)(C)c1ssc(=S)c1-2 returned M1 ag -12.2, CHO-K1 Ca ag -0.7, M1 PAM -31.3, CHRM1 antagonist 23.5, CHO-K1 Ca antag -33.0 and CHO-K1 Ca PAM 27.9.
Cc1c(Cl)c([N+](=O)[O-])nn1CC(=O)Nc1c(C)n(C)n(-c2ccccc2)c1=O was read as M1 ag -5.6, CHO-K1 Ca ag 1.6, M1 PAM -12.2, CHRM1 antagonist 27.7*, CHO-K1 Ca antag -1.9 and CHO-K1 Ca PAM 11.4.
Screening CCOC(=O)C1=NN(C(=O)c2ccc(C)cc2)C(O)(c2ccc(Cl)cc2)C1 (stereo not drawn) returned M1 ag 22.0*, CHO-K1 Ca ag 13.1, M1 PAM -5.1, CHRM1 antagonist 3.2, CHO-K1 Ca antag -5.3 and CHO-K1 Ca PAM -2.1.
`CC(C)Cn1c(N)c(C(=O)COC(=O)CCc2nc3ccccc3s2)c(=O)n(C)c1=O` gave M1 ag -1.8, CHO-K1 Ca ag 15.2*, M1 PAM -9.8, CHRM1 antagonist 20.9, CHO-K1 Ca antag 23.0 and CHO-K1 Ca PAM -10.8.
For OC1(CC#CCN2CCCCC2)c2ccccc2-c2ccccc21 the results were M1 ag -6.6, CHO-K1 Ca ag 1.3, M1 PAM -26.7, CHRM1 antagonist 54.7*, CHO-K1 Ca antag -11.4 and CHO-K1 Ca PAM 22.2.
For CC(C)/C=C1\CC/C(=C\c2ccc(N(C)C)cc2)C1=O the results were M1 ag 51.8*, CHO-K1 Ca ag 29.0*, M1 PAM -11.9, CHRM1 antagonist 45.6*, CHO-K1 Ca antag 29.2* and CHO-K1 Ca PAM 6.0.
`Cc1cccc(-c2ccc3c(c2)C2CC3CCN2)c1` (stereo not drawn) gave M1 ag -9.9, CHO-K1 Ca ag 0.6, M1 PAM -27.1, CHRM1 antagonist 32.2, CHO-K1 Ca antag 7.4 and CHO-K1 Ca PAM 1.7.
Screening O=[N+]([O-])c1ccccc1N(S(=O)(=O)c1ccccc1)S(=O)(=O)c1ccccc1 returned M1 ag -1.4, CHO-K1 Ca ag 0.1, M1 PAM -5.0, CHRM1 antagonist 3.0, CHO-K1 Ca antag -10.5 and CHO-K1 Ca PAM 11.1.
`COc1ccc(NS(=O)(=O)c2ccc(-c3coc(C)n3)cc2)cc1` gave M1 ag 8.8, CHO-K1 Ca ag 6.2, M1 PAM 15.0, CHRM1 antagonist -7.4, CHO-K1 Ca antag -11.2 and CHO-K1 Ca PAM 9.0.
O=C(COc1ccccc1Br)Nc1ccc(S(=O)(=O)N2CCCC2)cc1 was read as M1 ag -4.3, CHO-K1 Ca ag 6.0, M1 PAM -29.1, CHRM1 antagonist 42.2*, CHO-K1 Ca antag -13.2 and CHO-K1 Ca PAM 3.8.
`CC1CN(c2nc3c(c(=O)n(C)c(=O)n3C)n2Cc2c(F)cccc2Cl)CC(C)O1` (stereo not drawn) gave M1 ag 18.4*, CHO-K1 Ca ag 0.3, M1 PAM 7.2, CHRM1 antagonist -8.2, CHO-K1 Ca antag -1.4 and CHO-K1 Ca PAM 18.5.
Screening CCOC(=O)C1CCCN(C(=O)c2ccc(S(=O)(=O)N3CCOCC3)cc2)C1 (stereo not drawn) returned M1 ag -0.3, CHO-K1 Ca ag 0.2, M1 PAM -6.9, CHRM1 antagonist 17.2, CHO-K1 Ca antag 0.5 and CHO-K1 Ca PAM -21.9.
CC(OC(=O)c1cccc(-n2cnnn2)c1)C(=O)Nc1ccc(N(C)C)cc1 (stereo not drawn) was read as M1 ag -0.2, CHO-K1 Ca ag 0.6, M1 PAM 3.8, CHRM1 antagonist -3.1, CHO-K1 Ca antag 7.8 and CHO-K1 Ca PAM -14.7.
`CCC(CC)CN1CCC(CN2C(=S)NC[C@@H]2[C@@H](C)CC)CC1` gave M1 ag -11.2, CHO-K1 Ca ag 0.9, M1 PAM -5.4, CHRM1 antagonist -5.2, CHO-K1 Ca antag -15.3 and CHO-K1 Ca PAM 8.8.
Screening O=C(CN1C(=O)NC2(CCOc3ccccc32)C1=O)NCCc1ccc(F)cc1 (stereo not drawn) returned M1 ag -1.4, CHO-K1 Ca ag 0.4, M1 PAM -1.1, CHRM1 antagonist 5.2, CHO-K1 Ca antag -9.7 and CHO-K1 Ca PAM 12.4.
Screening O=C(CCc1nc2ccccc2c(=O)[nH]1)Nc1ccc(Cl)c(Cl)c1 returned M1 ag -4.5, CHO-K1 Ca ag 2.6, M1 PAM 7.8, CHRM1 antagonist 4.4, CHO-K1 Ca antag -7.0 and CHO-K1 Ca PAM 17.7.
`Cc1ccc(C(=O)OC(C)C(=O)NC2CCCCC2C)cc1S(=O)(=O)N1CCCCC1` (stereo not drawn) gave M1 ag -1.8, CHO-K1 Ca ag 1.1, M1 PAM 4.3, CHRM1 antagonist -10.7, CHO-K1 Ca antag -19.1 and CHO-K1 Ca PAM 5.7.
CCOC1=C2CN(S(=O)(=O)c3ccc(C)cc3)[C@H](c3cccc(Cl)c3)C[C@H]2[C@H]2C(=O)N(c3ccccc3)C(=O)[C@H]2C1 was read as M1 ag -2.3, CHO-K1 Ca ag 3.8, M1 PAM 6.5, CHRM1 antagonist -1.3, CHO-K1 Ca antag 10.0 and CHO-K1 Ca PAM 15.1.
`COc1cccc(/C=N/NC(=O)c2ccoc2C)c1` gave M1 ag -2.3, CHO-K1 Ca ag 1.3, M1 PAM 4.4, CHRM1 antagonist -8.8, CHO-K1 Ca antag -7.0 and CHO-K1 Ca PAM 7.3.
For Fc1c(CSC(=S)N2CCOCC2)cccc1CSC(=S)N1CCOCC1 the results were M1 ag 3.4, CHO-K1 Ca ag 16.3*, M1 PAM 4.4, CHRM1 antagonist 0.8, CHO-K1 Ca antag -2.6 and CHO-K1 Ca PAM 11.7.
CCc1cccc2cc3c(N)c(C(=O)Nc4ccc(S(=O)(=O)N5CCCC5)cc4)sc3nc12 was read as M1 ag 11.0, CHO-K1 Ca ag 16.0*, M1 PAM -7.9, CHRM1 antagonist 33.3, CHO-K1 Ca antag 19.4 and CHO-K1 Ca PAM 15.0.
CCCCN(C)CCCNC(=O)c1cccc(N2CCCC2=O)c1 was read as M1 ag -5.8, CHO-K1 Ca ag 0.1, M1 PAM 0.2, CHRM1 antagonist 5.7, CHO-K1 Ca antag 12.2 and CHO-K1 Ca PAM 0.2.
COc1cccc(NC(=O)C(c2ccccc2)N2CCN(CC(=O)N3CCOCC3)CC2)c1 (stereo not drawn) was read as M1 ag -1.1, CHO-K1 Ca ag 0.5, M1 PAM 7.2, CHRM1 antagonist -3.2, CHO-K1 Ca antag -12.7 and CHO-K1 Ca PAM 19.7.
Screening COc1ccc(C(C)(C)C)cc1NC(=O)COC(=O)C1=NNC(=O)CC1 returned M1 ag -1.2, CHO-K1 Ca ag 1.4, M1 PAM 2.9, CHRM1 antagonist -5.2, CHO-K1 Ca antag 9.2 and CHO-K1 Ca PAM 7.7.
`O=c1c2ccccc2nc(/C=C/c2cccc([N+](=O)[O-])c2)n1CCCO` gave M1 ag -4.8, CHO-K1 Ca ag 0.9, M1 PAM -4.3, CHRM1 antagonist 5.5, CHO-K1 Ca antag 27.6* and CHO-K1 Ca PAM -5.5.
